p97 ATPase inh: inhibitors of human p97 ATPase, primary screen, biochemical; Transitional endoplasmic reticulum ATPase (Homo sapiens), P55072; recombinant p97 ATPase, Kinase-Glo ATP luminescence, 3 h; inhibition, % at 8 µM; 220,000 tested, 0.42% active; in the data active = inhibition above about 15%;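 note: 0% = DMSO vehicle and 100% = wells lacking enzyme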
DTT redox prof: compounds producing H2O2 with reducing agent – biochemical, NIH compound library profiling, artefact control for MLSCN library redox annotation, primary screen; 200,000 tested, 0.03% active; DTT-dependent redox cycling H2O2, phenol red/HRP absorbance; 100% = 100 µM peroxide control, 0% = buffer; activation, % at 10 µM;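 active = activation of at least 50% relative to the plate's high and low controls in the primary single-dose screen; inactive = activation below 50%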;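 note: compound incubated with DTT at 0.8 mM final as the reducing agent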
LYPLA2 counter: LYPLA2 inhibitors, primary screen, counter-screen for PME1 inhibitor project, biochemical, fluorescence polarization, FP-Rh probe ABPP | Acyl-protein thioesterase 2 (Homo sapiens), O95372 | recombinant LYPLA2 | inhibition, % at 5.9 µM | 320,000 tested, 0.38% active | AID 2177, 2009;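 active = inhibition above the screen-wide mean plus 3 SD, limit set per campaign, cut at about 26% in these data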;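 note: 0% = LYPLA2 with DMSO and 100% = wells lacking LYPLA2 enzyme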
Target sequence (O95372 whole entry, looked up): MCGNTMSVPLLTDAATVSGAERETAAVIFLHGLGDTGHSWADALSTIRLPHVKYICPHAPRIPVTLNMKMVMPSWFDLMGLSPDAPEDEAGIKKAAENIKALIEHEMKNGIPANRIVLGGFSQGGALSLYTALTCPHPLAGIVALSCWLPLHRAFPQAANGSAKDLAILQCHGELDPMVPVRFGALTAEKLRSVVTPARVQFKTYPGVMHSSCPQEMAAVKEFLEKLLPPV
LYPLA1 inh: LYPLA1 inhibitors, primary screen, counter-screen for PME1 inhibitor project, biochemical, fluorescence polarization, FP-Rh probe ABPP | Acyl-protein thioesterase 1 (Homo sapiens), O75608 | recombinant LYPLA1 | inhibition, % at 5.9 µM | 320,000 tested, 0.16% active | AID 2174, 2009;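 active = inhibition above the mean of all tested compounds plus 3 SD, set per campaign, cut at about 14% in these data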;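 note: inhibitors block serine hydrolase probe labeling of LYPLA1 so polarization falls; 0% = enzyme with DMSO and 100% = wells lacking LYPLA1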
Target sequence (O75608 whole entry, looked up): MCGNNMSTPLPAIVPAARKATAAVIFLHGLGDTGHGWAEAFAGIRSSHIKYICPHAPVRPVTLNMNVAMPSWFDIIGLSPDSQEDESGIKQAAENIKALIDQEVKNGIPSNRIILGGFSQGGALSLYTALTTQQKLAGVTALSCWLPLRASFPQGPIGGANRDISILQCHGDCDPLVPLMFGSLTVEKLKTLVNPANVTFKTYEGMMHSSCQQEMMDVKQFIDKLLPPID
DTT redox conf: confirmation of DTT-dependent redox cycling H2O2 generators; shares compounds with DTT redox prof; phenol red-HRP absorbance; EC50, µM; 60 tested, 40% active;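 active = EC50 under a set limit for hydrogen peroxide production with the reducing agent DTT present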
p97 confirm: p97 ATPase inhibitors, retest, confirmation, biochemical; shares compounds with p97 ATPase inh; inhibition, % at 8 µM; 760 tested, 44% active; AID 1517, 2009; recombinant p97 ATPase, Kinase-Glo ATP luminescence;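 active = percent inhibition of p97 ATPase above a set limit, the primary screen's mean plus 3 SD, cut at about 15% in these data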;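 note: 0% = DMSO wells and 100% = wells lacking p97 protein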
Starred values were filed as active, the others as inactive; . = not tested or not shown. Shown are actives, neighbours in structure and some others; about 0.74% of the full set was active somewhere.

SMILES | p97 ATPase inh | DTT redox prof | LYPLA2 counter | LYPLA1 inh | p97 confirm | others
Nc1c(C(=O)NCCN2CCOCC2)c2nc3ccccc3nc2n1Cc1ccccc1 | 34.8* | . | -7.1 | -4.4 | -0.5
C[C@]12CC(=CO)C(=O)C[C@@H]1CC[C@@H]1[C@@H]2CC[C@@]2(C)[C@H]1CC[C@]2(C)O | -5.2 | . | . | . | .
CC(C)(C)P(=O)(NCc1ccccc1)c1ccccc1 (stereo not given) | 16.3* | 0.4 | -1.4 | 1.1 | 2.6
Cc1cccc(NC(=O)CN2CCN(C(=O)COc3cccc(Br)c3)CC2)c1C | . | . | 10.6 | -0.7 | .
COCCCn1c(N)c(C(=O)OC(C)COC)c2nc3ccccc3nc21 (stereo not given) | 15.3* | -2.8 | 7.4 | 1.1 | 5.5
Cc1ccc(OP(=O)(NCc2ccccc2)Oc2ccc(C)cc2)cc1 | 2.1 | 0.3 | 2.0 | -2.0 | .
COC(=O)C1=C(c2c(C)noc2C)C[C@@H]2CC[C@H]1N2C(=O)NCCCOC(C)C | . | . | 1.3 | 1.2 | .
CC[C@H]1C2C[C@H]3[C@@H]4N(C)c5ccccc5C45C[C@H](C2[C@H]5O)N3[C@@H]1O (stereo not given in full) | . | . | 5.6 | 3.4 | .
CC(C)c1ccc(N2C(=O)NC(=O)/C(=C/C=C/c3ccco3)C2=O)cc1 | 15.9* | 0.2 | -9.1 | -4.8 | 10.8
CCCN1CCC[C@@H](c2cccc(O)c2)C1 | . | . | -2.2 | -2.9 | .
CCCCn1c(NC(=O)c2ccc(Br)o2)c(C(=O)OCC)c2nc3ccccc3nc21 | 16.7* | 7.7 | 88.9* | 81.0* | .
CC(C)(C)OC(=O)c1c(N)n(Cc2ccco2)c2nc3ccccc3nc12 | 15.8* | 0.5 | -4.5 | -2.6 | 4.8
CC(C)CCNC(=O)c1c(N)n(CC2CCCO2)c2nc3ccccc3nc12 (stereo not given) | -1.5 | 0.3 | 8.3 | -0.5 | .
Cc1[nH]n(-c2ccccc2)c(=O)c1C(c1ccc([N+](=O)[O-])cc1)c1c(C)[nH]n(-c2ccccc2)c1=O | 39.9* | 0.3 | 5.0 | -1.9 | 7.6
Cc1nc2ccccc2c(=O)n1-c1cc([N+](=O)[O-])cc([N+](=O)[O-])c1 | . | . | -4.9 | -3.7 | .
O=C(O)c1ccc2c(c1)C1C(Cl)C(Sc3ccccc3[N+](=O)[O-])CC1C(c1cccc([N+](=O)[O-])c1)N2 (stereo not given) | 15.1* | -0.1 | . | . | .
Nc1c(C(=O)NCCc2ccccc2)c2nc3ccccc3nc2n1CCN1CCOCC1 | -4.6 | 3.2 | -6.5 | -4.5 | .
CCC(C)NC(=O)c1c(N)n(CC2CCCO2)c2nc3ccccc3nc12 (stereo not given) | 28.9* | -0.6 | -8.5 | -2.4 | -4.4
COc1ccc(OCC(=O)N2CCCC(N3CCN(c4ccccc4C)CC3)C2)cc1 (stereo not given) | . | . | 4.9 | 1.5 | .
COc1cc2c(c(OC)c1OC)-c1ccc(O)cc1[C@@H](NC(C)=O)CC2 | . | . | -6.9 | -3.8 | .
CC[C@H](C)[C@@H]1O[C@@]2(C=CC1C)CC1C[C@@H](CC=C(C)C(O[C@H]3CC(OC)C(O[C@H]4CC(OC)C(O)C(C)O4)C(C)O3)C(C)C=CC=C3CO[C@@H]4C(O)C(C)=C[C@@H](C(=O)O1)[C@]34O)O2 (stereo not given in full) | . | . | 0.4 | -2.0 | .
CCCCn1c(N)c(C(=O)NCCN2CCOCC2)c2nc3ccccc3nc21 | -5.5 | 0.5 | 2.4 | -1.4 | .
CCCCn1c(NS(=O)(=O)c2ccccc2)c(C(=O)OCC)c2nc3ccccc3nc21 | 20.9* | 167.5* | 5.6 | -1.0 | 2.1 | DTT redox conf=>50
COCCCn1c(N)c(C(=O)NCc2ccco2)c2nc3ccccc3nc21 | 36.6* | . | 0.7 | -3.3 | 19.4*
CN[C@H]1C[C@H]2O[C@@](C)([C@H]1OC)n1c3ccccc3c3c4c(c5c6ccccc6n2c5c31)C(=O)NC4 | 15.2* | 0.7 | -3.3 | -18.7 | 11.9
CCN(CC)C(=O)c1ccc(N2C(=O)C3CC=C(Cl)CC3C2=O)cc1 (stereo not given) | 15.5* | -1.0 | -3.6 | -4.8 | 4.8

High-throughput results deposited in PubChem BioAssay by several laboratories.
